# Measured values published in PubChem BioAssay (Tox21).
# A number with no mark means an inactive call. Records with an inconclusive call do not appear. Entries that show only a call come without a potency. The source made the active and inactive calls. Unless noted, calls follow the shape of the dose curve; as a rule, active = well fitted curve in the direction sought with a large enough effect in the repeat runs; inconclusive = weak or mixed curves; inactive = no such curve, though single readings can be large; an effect the other way counts as inactive or inconclusive.
# Tests used:
# [1] = target: Androgen receptor (Homo sapiens) (UniProt P10275); assay: qHTS assay to identify small molecule antagonists of the androgen receptor (AR) signaling pathway using the MDA cell line in the presence of 0.5 nM R1881 (AID 1259243); also: nearly all actives have a fitted effect of over 50% in size; also: potency is read from the fitted curve at half-maximal effect
# Procedure, shortened: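 We exposed MDA-kb2 cells to compounds under 0.5 nM R1881 stimulation for 16 hr at 37C and quantified MMTV-driven luciferase by luminescence.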
# [2] = target: Estrogen receptor (Homo sapiens) (UniProt P03372); assay: qHTS assay to identify small molecule antagonists of the estrogen receptor alpha (ER-alpha) signaling pathway using the BG1 cell line in the presence of 0.1 nM 17-beta-estradiol (AID 1259244); also: nearly all actives have a fitted effect of over 50% in size
# Procedure, shortened: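 VM7Luc4E2; 4xERE-luciferase; 0.1 nM E2 final; 22 h co-incubation, 37C; ONE-Glo luminescence after 30 min at room temperature.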
# [3] = qHTS assay to identify small molecule phospholipidosis (PLD) inducers (AID 1259344; active = well fitted curve in the direction sought with a large enough effect; an effect the other way counts as inactive or inconclusive)
# Procedure, shortened: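 Fluorescent phospholipid staining (LipidTOX Red) measured by automated microscopy in fixed HepG2 cells after 24 h treatment; nuclei counterstained with Hoechst 33342; amiodarone as reference inducer.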
# [4] = qHTS assay to identify small molecule HDAC inhibitors (AID 1259364);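 also: wild-type HCT-116 cells with endogenous class I/II HDAC activity; top concentration of the series differs between compounds; nearly all actives have a fitted effect of over 45% in size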
# Procedure, shortened: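 Relative class I and II HDAC activity is taken from the luminogenic signal in HCT-116 cells, with compound exposure 2 hr and reagent development 30 min at room temperature.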
# [5] = qHTS assay to identify small molecule antagonists of the sonic hedgehog signaling (Shh) pathway - cell viability counter screen (AID 1259367); also: nearly all actives have a fitted effect of over 55% in size
# Procedure, shortened: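 Using CellTiter-Fluor, viability of Gli1-Luc reporter 3T3 cells is read by fluorescence in the wells used for the Shh luciferase assay. Treatment lasts 23 hr with conditioned medium, then reagent 1 hr at 37C.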
# [6] = qHTS assay to identify small molecule agonists of the sonic hedgehog signaling (Shh) pathway (AID 1259368; calls by dose curve;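 also: NIH/3T3-derived 3T3Gli1-Luc cells carrying a stable Gli1-driven firefly luciferase reporter; series mostly up to about 92 µM; nearly all actives have a fitted effect of over 15% in size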)
# Procedure, shortened: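 Mouse fibroblast (NIH/3T3) reporter cells with stably integrated Gli1-Luc were treated 24 hr with compound; firefly luciferase luminescence served as the read-out.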
# [7] = qHTS assay to identify small molecule agonists of the androgen receptor (AR) signaling pathway in the presence of an antagonist - cell viability counter screen (AID 1259379);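 also: MDA-kb2 human breast cancer cells carrying an MMTV luciferase reporter; series mostly up to about 92 µM; nearly all actives have a fitted effect of over 25% in size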
# Procedure, shortened: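 A CellTiter-Fluor read-out measured viability of MDA-kb2 reporter cells (MMTV promoter with AR and GR response elements). Treatment: nilutamide 3.0uM final with compounds at 15 concentrations, 16 hr, 37C, 0% CO2.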
# [8] = qHTS assay to identify small molecule agonists of the estrogen receptor beta (ER-beta) signaling pathway - cell viability counter screen (AID 1259380); also: nearly all actives have a fitted effect of over 30% in size; also: potency is read from the fitted curve at half-maximal effect
# Procedure, shortened: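 Cells used were ER-beta-UAS-bla HEK293T in medium with 2% charcoal-stripped FBS. They were treated for 16 hr at 37C. Viability came from CellTiter-Glo luminescence.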
# [9] = qHTS assay to identify small molecule antagonists of the estrogen receptor beta (ER-beta) signaling pathway - cell viability counter screen (AID 1259382); also: nearly all actives have a fitted effect of over 55% in size; also: potency is read from the fitted curve at half-maximal effect
# Procedure, shortened: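 Agonist-stimulated (1nM E2) ER-beta-UAS-bla HEK293T cells are incubated with library compounds for 16 hr at 37C. Cell viability is then assessed in the reporter-assay wells by adding CellTiter-Glo and reading luminescence after 30 min.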
# [10] = target: Estrogen receptor (Homo sapiens) (UniProt P03372); assay: qHTS assay to identify small molecule agonists of the estrogen receptor alpha (ER-alpha) signaling pathway in the presence of an antagonist (AID 1259383; calls by dose curve; also: top concentration of the series differs between compounds; nearly all actives have a fitted effect of over 15% in size)
# Procedure, shortened: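 Using VM7Luc4E2 cells seeded 24hr before treatment, antagonist ICI-182,780 (10.0nM final) was added, followed by compounds at 15 concentrations. Plates incubated 22hr; ONE-Glo luminescence quantified reporter activity.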
# [11] = qHTS assay to identify small molecule agonists or antagonists of the thyroid stimulating hormone receptor (TSHR) signaling pathway - wild type cell line counter screen (AID 1259384; calls by dose curve)
# Procedure, shortened: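 Counter screen in untransfected Hek293: compounds (15-point titration, triplicate) plus phosphodiesterase inhibitor Ro20-1724 added after 18 h plating; 30 min RT. Intracellular cAMP via competitive d2/cryptate immunoassay, 1 h incubation.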
# [12] = target: Thyrotropin receptor (Homo sapiens) (UniProt P16473); assay: qHTS assay to identify small molecule antagonists of the thyroid stimulating hormone receptor (TSHR) signaling pathway (AID 1259385; calls by dose curve; also: nearly all actives have a fitted effect of over 20% in size)
# Procedure, shortened: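 Antagonist mode: compound-treated TSHR-expressing HEK293 cells were stimulated with 1.5 ng/mL TSH (final) in presence of Ro20-1724 for 30 min at RT. HTRF cAMP detection after 1 h; each compound tested at 15 concentrations, triplicate.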
# [13] = qHTS assay to identify small molecule agonists of the estrogen receptor alpha (ER-alpha) signaling pathway in the presence of an antagonist - cell viability counter screen (AID 1259386);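 also: series mostly up to about 92 µM; cells exposed to compounds for 22 h at 37 °C before the viability read; nearly all actives have a fitted effect of over 30% in size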
# Procedure, shortened: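 ICI-182,780 at 10.0nM final accompanies the compound titration (15 concentrations, 22hr, 37C) on VM7Luc4E2 cells. The CellTiter-Fluor fluorescence readout runs in the same wells as the luciferase assay.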
# [14] = qHTS assay to identify small molecule HDAC inhibitors - cell viability counter screen (AID 1259365); also: series mostly up to about 92 µM; nearly all actives have a fitted effect of over 50% in size
# Procedure, shortened: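 After overnight seeding at 1,500 cells per well, wild-type HCT-116 cultures took up compounds in DMSO for 2hr at 37 C. Viable cell content came from luminescence with CellTiter-Glo.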
# [15] = qHTS assay to identify small molecule agonists of the sonic hedgehog signaling (Shh) pathway - cell viability counter screen (AID 1259366); also: nearly all actives have a fitted effect of over 50% in size
# Procedure, shortened: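 Same-well cytotoxicity read. Gli1-Luc reporter 3T3 cells; compounds 24hr, 37C/5% CO2; CellTiter-Fluor fluorescence.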
# [16] = qHTS assay to identify small molecule antagonists of the sonic hedgehog signaling (Shh) pathway (AID 1259369; calls by dose curve; also: nearly all actives have a fitted effect of over 45% in size)
# Procedure, shortened: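 Conditioned medium drives Shh signalling in 3T3Gli1-Luc cells; compounds in DMSO co-applied, 24hr at 37 C, then luciferase luminescence.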
# [17] = target: Estrogen receptor beta (Homo sapiens) (UniProt Q92731); assay: qHTS assay to identify small molecule agonists of the estrogen receptor beta (ER-beta) signaling pathway (AID 1259377; active = well fitted activation curve with a large enough effect in the signal ratio in the repeat runs, not every such curve was filed as active; the % refers to the signal ratio)
# Procedure, shortened: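 Read-out: beta-lactamase FRET fluorescence. Cell line: ER-beta-UAS-bla HEK293T in 2% charcoal-stripped FBS. Exposure: 16 hr at 37C. Substrate step: 2 h at room temperature.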
# [18] = target: Estrogen receptor beta (Homo sapiens) (UniProt Q92731); assay: qHTS assay to identify small molecule antagonists of the estrogen receptor beta (ER-beta) signaling pathway (AID 1259378; active = well fitted inhibition curve with a large enough effect in the signal ratio in the repeat runs, not every such curve was filed as active; the % refers to the signal ratio)
# Procedure, shortened: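 Antagonist mode: compounds added to beta-lactamase reporter HEK293T ER-beta-UAS cells stimulated with E2 (1nM final), 16 hr at 37C. LiveBLAzer B/G FRET substrate, 2 hours room temperature, fluorescence read-out.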
# [19] = target: Progesterone receptor (Homo sapiens) (UniProt P06401); assay: qHTS assay to identify small molecule agonists of the progesterone receptor (PR) signaling pathway (AID 1346784; calls by dose curve; also: nearly all actives have a fitted effect of over 30% in size)
# Procedure, shortened: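 Compounds were tested for PR agonism in HEK 293T cells bearing a beta-lactamase gene under UAS control. Treatment lasted 16 hr at 37C; signal came from fluorescence of a FRET substrate.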
# [20] = target: Androgen receptor (Homo sapiens) (UniProt P10275); assay: qHTS assay to identify small molecule agonists of the androgen receptor (AR) signaling pathway in the presence of an antagonist (AID 1259381; calls by dose curve; also: nearly all actives have a fitted effect of over 15% in size)
# Procedure, shortened: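 Using human MDA-kb2 cells with an MMTV promoter–luciferase construct (AR and GR response elements), agonist activity is scored under 3.0uM nilutamide (final) co-treatment; 16hr incubation, 37C, luminescence readout via ONE-Glo.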
# Chain of Estrogen receptor beta (Homo sapiens) (Q92731 whole entry, looked up): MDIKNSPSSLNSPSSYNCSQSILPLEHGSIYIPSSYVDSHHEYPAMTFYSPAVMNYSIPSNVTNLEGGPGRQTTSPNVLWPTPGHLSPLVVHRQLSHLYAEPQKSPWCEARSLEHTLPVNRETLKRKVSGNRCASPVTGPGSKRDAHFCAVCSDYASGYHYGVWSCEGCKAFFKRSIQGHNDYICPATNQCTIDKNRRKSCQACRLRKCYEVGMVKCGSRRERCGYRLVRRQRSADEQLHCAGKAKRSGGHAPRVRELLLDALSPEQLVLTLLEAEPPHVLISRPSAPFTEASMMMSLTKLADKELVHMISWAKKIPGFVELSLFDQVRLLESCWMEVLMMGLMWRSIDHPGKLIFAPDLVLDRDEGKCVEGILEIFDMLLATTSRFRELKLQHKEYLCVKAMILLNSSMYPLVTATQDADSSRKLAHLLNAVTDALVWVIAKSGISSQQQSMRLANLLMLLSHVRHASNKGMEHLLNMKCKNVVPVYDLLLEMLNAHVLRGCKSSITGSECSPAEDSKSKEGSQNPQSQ
# Chain of Androgen receptor (Homo sapiens) (P10275 whole entry, looked up): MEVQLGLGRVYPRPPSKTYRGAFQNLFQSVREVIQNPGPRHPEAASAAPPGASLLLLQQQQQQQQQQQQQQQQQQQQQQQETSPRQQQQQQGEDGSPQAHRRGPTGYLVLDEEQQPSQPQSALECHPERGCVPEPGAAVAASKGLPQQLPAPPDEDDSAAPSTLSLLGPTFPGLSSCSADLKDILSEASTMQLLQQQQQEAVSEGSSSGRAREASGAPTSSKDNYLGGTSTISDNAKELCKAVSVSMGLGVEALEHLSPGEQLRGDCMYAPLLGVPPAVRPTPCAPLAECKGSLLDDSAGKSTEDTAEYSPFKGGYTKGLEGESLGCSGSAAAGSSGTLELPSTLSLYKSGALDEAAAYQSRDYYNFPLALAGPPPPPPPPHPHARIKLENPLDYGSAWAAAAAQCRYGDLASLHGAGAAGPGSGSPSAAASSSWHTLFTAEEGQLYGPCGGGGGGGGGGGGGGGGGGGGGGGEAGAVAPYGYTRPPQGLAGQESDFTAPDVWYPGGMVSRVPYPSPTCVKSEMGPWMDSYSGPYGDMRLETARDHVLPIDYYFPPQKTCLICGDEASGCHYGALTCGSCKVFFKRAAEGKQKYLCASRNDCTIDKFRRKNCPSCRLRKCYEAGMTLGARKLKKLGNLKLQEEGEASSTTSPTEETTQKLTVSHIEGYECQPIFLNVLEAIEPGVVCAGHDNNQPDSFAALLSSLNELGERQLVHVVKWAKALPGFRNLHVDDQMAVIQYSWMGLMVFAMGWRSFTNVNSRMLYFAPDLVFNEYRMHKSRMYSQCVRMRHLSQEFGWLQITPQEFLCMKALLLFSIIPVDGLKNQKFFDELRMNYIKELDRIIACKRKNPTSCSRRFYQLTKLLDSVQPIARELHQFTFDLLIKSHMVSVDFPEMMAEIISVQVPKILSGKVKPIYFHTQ
# Chain of Thyrotropin receptor (Homo sapiens) (P16473 whole entry, looked up): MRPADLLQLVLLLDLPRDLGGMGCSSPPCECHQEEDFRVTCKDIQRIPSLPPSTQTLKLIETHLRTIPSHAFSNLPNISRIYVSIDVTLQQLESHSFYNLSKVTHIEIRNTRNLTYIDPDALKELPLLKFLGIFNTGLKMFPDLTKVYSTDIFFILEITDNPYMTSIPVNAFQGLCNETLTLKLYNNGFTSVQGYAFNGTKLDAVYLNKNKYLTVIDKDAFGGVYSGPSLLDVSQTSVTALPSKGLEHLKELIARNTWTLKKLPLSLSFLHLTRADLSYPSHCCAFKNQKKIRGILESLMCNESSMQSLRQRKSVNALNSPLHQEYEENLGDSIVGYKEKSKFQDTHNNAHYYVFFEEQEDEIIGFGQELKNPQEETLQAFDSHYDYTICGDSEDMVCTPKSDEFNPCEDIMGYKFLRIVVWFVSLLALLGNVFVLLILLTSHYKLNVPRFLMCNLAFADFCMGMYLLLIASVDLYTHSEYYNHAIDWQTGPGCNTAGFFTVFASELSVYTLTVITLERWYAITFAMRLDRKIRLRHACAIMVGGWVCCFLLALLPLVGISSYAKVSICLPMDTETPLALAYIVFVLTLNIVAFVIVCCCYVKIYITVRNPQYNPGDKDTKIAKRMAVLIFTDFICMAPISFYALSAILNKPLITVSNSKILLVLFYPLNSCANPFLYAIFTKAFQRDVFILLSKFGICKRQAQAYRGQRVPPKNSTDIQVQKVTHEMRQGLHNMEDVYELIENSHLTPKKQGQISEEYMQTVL
# Chain of Progesterone receptor (Homo sapiens) (P06401 whole entry, looked up): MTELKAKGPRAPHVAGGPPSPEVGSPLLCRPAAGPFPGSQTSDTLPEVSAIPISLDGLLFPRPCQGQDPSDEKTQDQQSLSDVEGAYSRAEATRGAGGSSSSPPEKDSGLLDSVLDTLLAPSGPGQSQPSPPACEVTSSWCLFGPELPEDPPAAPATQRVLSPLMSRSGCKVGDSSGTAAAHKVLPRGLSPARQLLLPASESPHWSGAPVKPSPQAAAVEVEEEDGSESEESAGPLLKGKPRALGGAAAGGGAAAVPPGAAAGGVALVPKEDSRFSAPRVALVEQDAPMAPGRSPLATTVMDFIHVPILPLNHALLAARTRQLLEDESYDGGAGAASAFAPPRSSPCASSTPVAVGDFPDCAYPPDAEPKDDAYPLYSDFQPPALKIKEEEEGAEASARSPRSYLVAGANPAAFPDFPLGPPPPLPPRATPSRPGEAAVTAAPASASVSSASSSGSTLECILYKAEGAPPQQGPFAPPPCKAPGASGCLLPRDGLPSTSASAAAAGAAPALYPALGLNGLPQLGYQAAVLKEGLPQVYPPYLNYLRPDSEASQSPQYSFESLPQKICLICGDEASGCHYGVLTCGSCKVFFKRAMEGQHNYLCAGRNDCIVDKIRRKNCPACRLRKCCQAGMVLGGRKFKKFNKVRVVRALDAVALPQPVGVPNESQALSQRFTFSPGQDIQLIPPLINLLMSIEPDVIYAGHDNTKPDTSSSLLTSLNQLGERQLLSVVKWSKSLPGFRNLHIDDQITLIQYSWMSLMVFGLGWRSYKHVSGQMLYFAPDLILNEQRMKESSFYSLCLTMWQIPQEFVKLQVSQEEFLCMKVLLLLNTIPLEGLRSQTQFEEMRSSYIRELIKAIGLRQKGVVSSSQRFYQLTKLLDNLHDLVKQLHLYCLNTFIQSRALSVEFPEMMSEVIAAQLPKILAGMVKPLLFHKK
# Chain of Estrogen receptor (Homo sapiens) (P03372 whole entry, looked up): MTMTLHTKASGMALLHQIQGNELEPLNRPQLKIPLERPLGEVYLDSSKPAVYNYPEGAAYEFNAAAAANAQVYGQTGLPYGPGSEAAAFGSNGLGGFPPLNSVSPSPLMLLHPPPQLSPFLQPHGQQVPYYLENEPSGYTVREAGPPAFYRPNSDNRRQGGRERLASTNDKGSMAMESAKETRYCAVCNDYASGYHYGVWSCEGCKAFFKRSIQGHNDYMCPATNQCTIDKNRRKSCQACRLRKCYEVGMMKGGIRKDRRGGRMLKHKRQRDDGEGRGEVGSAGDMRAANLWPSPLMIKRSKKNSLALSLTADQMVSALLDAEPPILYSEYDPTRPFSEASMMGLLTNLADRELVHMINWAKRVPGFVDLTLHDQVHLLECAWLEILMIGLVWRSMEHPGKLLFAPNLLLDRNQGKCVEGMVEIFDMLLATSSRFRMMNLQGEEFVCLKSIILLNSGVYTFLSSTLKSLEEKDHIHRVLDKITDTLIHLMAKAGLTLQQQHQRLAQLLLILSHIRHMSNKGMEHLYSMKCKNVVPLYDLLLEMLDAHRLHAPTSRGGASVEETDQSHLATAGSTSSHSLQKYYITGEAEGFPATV
Compound,Potency [1],Potency [2],Potency [3],Potency [4],Potency [5],Potency [6],Potency [7],Potency [8],Potency [9],Potency [10],outcome [11],Potency [12],Potency [13],Potency [14],Potency [15],Potency [16],Potency [17],Potency [18],outcome [19],Potency [20]
Clc1ccc(C(Cn2ccnc2)OCc2c(Cl)cccc2Cl)c(Cl)c1 (stereo not given),8.41 µM (active),inactive,inactive,inactive,inactive,inactive,inactive,29.8 µM (active),23.7 µM (active),inactive,inactive,inactive,inactive,,,,,,,
C[Si](C)(C)Cl,inactive,inactive,,inactive,inactive,inactive,inactive,inactive,inactive,inactive,inactive,inactive,inactive,inactive,inactive,inactive,inactive,inactive,inactive,
NC(=O)C(=O)N/N=C/c1ccc([N+](=O)[O-])o1,inactive,inactive,inactive,inactive,inactive,inactive,inactive,inactive,inactive,inactive,inactive,inactive,inactive,inactive,,,inactive,inactive,inactive,inactive
CC1CNCC(C)O1 (stereo not given),inactive,inactive,,inactive,inactive,inactive,inactive,inactive,inactive,inactive,inactive,inactive,inactive,inactive,inactive,inactive,inactive,inactive,inactive,
CCc1c(Br)c(Br)c(Br)c(Br)c1Br,inactive,inactive,,inactive,inactive,inactive,,inactive,inactive,inactive,,,inactive,inactive,inactive,inactive,inactive,inactive,,inactive
C=CC(C)(CCC=C(C)C)OC(=O)/C=C/c1ccccc1 (stereo not given),inactive,inactive,,inactive,inactive,inactive,inactive,inactive,inactive,inactive,inactive,,inactive,inactive,inactive,,inactive,inactive,inactive,inactive
NC(=O)c1ccccc1N,inactive,inactive,,inactive,inactive,inactive,inactive,inactive,inactive,inactive,inactive,inactive,inactive,inactive,inactive,inactive,,,inactive,
